# Most compounds without a hit are left out; they make up all but 3.5% or so of the library.
# SKN-1 block – inhibitors of C. elegans SKN-1; C. elegans VP596 Pgst-4::GFP/RFP ratio, acrylamide-induced, 24 h; inhibition, % at 21.8 µM; 360,000 tested, 0.49% active;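 active means interference check ratio from 0.5 to 1.5 plus GFP to RFP signal ratio inhibition reaching or exceeding a fixed threshold, cut at about 30% in these data, passing the limit was not always enough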
# CHRM1 PAM – potentiates human M1 receptor response to acetylcholine; activation, % at 3 µM; AID 588819; P11229; 360,000 tested, 0.088% active; CHO-K1 hM1, Fluo-8 calcium fluorescence, ACh EC20; 0% = ACh EC20, 100% = maximal ACh; in the data active means activation above about 19%, passing the limit was not always enough
# Myeloid diff 2 – compounds promoting myeloid differentiation | ER-HoxA9 myeloid progenitors, lysozyme-GFP differentiation, flow cytometry | calls only at 10 µM | 360,000 tested, 1% active;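 active means normalized GFP-positive differentiation at or above the plate's own cutoff, the solvent-only control mean plus 3 SD; inconclusive means no clear call, values can overlap the other calls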;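 further: cells exposed to compound for four days before flow analysis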
# CHRM1 antagonist – antagonists of human M1 muscarinic receptor. P11229. AID 588852. 360,000 tested, 1.3% active. CHO-K1 hM1, Fluo-8 calcium fluorescence, ACh EC80 antagonist. inhibition, % at 3 µM;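 active means percent inhibition above its own plate's cutoff, namely the mean of that plate's compound wells plus 3 SD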;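 further: peak over basal fluorescence ratio during 140 s after agonist addition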
# ATG4B inh – blocks human ATG4B protease cleavage of LC3 substrate | inhibition, % at 8.33 µM | 340,000 tested, 0.51% active | ATG4B cleavage of LC3-PLA2, NBD-HPC fluorescence, 1 h | Q9Y4P1 | AID 504462; in the data active means inhibition above about 40%
# Target sequence (Q9Y4P1 whole entry, looked up): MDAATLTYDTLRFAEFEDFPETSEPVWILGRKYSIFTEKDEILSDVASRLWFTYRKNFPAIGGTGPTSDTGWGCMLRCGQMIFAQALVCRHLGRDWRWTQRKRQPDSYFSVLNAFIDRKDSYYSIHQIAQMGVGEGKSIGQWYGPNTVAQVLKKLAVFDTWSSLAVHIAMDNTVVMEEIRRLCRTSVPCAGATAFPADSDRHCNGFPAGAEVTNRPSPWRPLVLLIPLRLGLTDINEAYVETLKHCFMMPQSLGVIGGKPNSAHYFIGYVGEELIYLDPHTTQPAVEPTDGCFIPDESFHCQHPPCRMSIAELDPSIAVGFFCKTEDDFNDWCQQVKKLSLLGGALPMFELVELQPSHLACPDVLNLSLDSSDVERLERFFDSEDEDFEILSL
# M1 ag – activates human CHRM1 receptor; AID 588814; 360,000 tested, 0.33% active; P11229; CHO-K1 hM1, Fluo-8 calcium fluorescence, agonist mode; 0% DMSO, 100% acetylcholine EC100; activation, % at 3 µM;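 active means activation above the run's mean compound activation plus 3 SD, cut at about 16% in these data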;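 further: peak over basal fluorescence ratio within a 140 s kinetic read after compound addition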
# Numbers stand for hits; 0 = inactive; ? = inconclusive; - = not tested or not shown; + = active, no number.
SMILES,SKN-1 block,CHRM1 PAM,Myeloid diff 2,CHRM1 antagonist,ATG4B inh,M1 ag
CC12CN3CN(C1)CC(c1ccccc1)(C3)C2=O,0,0,0,0,0,0
c1ccc(C(OCCN2CCNCC2)c2ccccc2)cc1,0,0,0,70,0,0
OC(c1ccccc1)(c1ccccc1)C1CN2CCC1CC2 (stereo not given),0,0,0,98,0,0
O=C(c1ccc2c(c1)OCO2)C1CCCN(CC2CCCCC2)C1 (stereo not given),0,0,0,42.0,0,0
COC(=O)C1=COC(C)C2CN3CCc4c([nH]c5cc(OC)ccc45)C3CC12 (stereo not given),0,0,0,0,-,0
COC(=O)C(O)(c1ccc(NC(=O)NC2CCCCC2)cc1)C(F)(F)F (stereo not given),0,0,0,0,0,0
Cc1cccc(-n2c(O)c(C)c(=O)[nH]c2=S)c1,0,0,0,0,0,0
O=c1c2ccccc2nc(-c2cccs2)n1-c1ccccc1,0,0,0,0,0,0
S=C1CN=C(c2ccccc2)c2cc(Cl)ccc2N1,0,0,0,0,0,46
CC(=O)N(C1=NCCCS1)c1ccc(Cl)cc1,0,0,0,0,0,0
c1ccc(C2N3CCCN23)cc1 (stereo not given),0,0,0,0,0,0
OCC[N+]12CCC(CC1)C(C(O)(c1ccccc1)c1ccccc1)C2 (stereo not given),0,0,0,0,0,0
O=C(NC1CN2CCC1CC2)c1cccc(Cl)c1 (stereo not given),0,0,0,0,0,0
Cc1ccc(C2CC3CCC(C2)N3Cc2ccccc2F)cc1 (stereo not given),0,0,0,0,0,0
O=C(Oc1ccc([N+](=O)[O-])cc1)N1CCC(N2CCCCC2)CC1,0,0,0,85,0,0
Cc1ccc(-n2c(C)nc3cc(Cl)ccc3c2=O)nc1,0,0,0,0,0,0
Cc1ncc([N+](=O)[O-])n1CCOC(N)=O,0,0,0,0,0,0
Cc1nn(Cc2ccccc2Cl)c(Cl)c1C(=O)O,0,0,0,36,0,0
C=CC[C@@H](C)CC(=O)C(CCCN=[N+]=[N-])SOOc1ccccc1 (stereo not given in full),0,0,0,0,0,0
O=C1NC(=S)N(c2ccccc2)C(=O)/C1=C/c1ccco1,0,0,0,0,59,0
COC(=O)C(O)(c1ccc(NC(=S)NC(=O)c2ccc(Cl)cc2Cl)cc1)C(F)(F)F (stereo not given),0,0,0,0,0,21
CCC1(Cc2ccccc2)C(=O)NC(=S)N(C)C1=O (stereo not given),0,0,0,0,0,0
COc1cc(C2SCC(=O)Nc3c2c(=O)[nH]n3C2CCCCCC2)cc(OC)c1OC (stereo not given),0,0,0,0,0,0
CCCCCCC(=O)c1c(O)n(-c2ccc(OC)cc2)c(=O)[nH]c1=O (tested in a mixture with another compound),0,0,0,0,0,0
C[C@@H]1CN([C@H](C)CO)C(=O)CCCn2nncc2CO[C@H]1CN(C)C(=O)Oc1ccc2ccccc2c1,0,0,0,0,-,0
SMILES,SKN-1 block,CHRM1 PAM,Myeloid diff 2,CHRM1 antagonist,ATG4B inh,M1 ag
OC(Cn1c2ccccc2c2ccccc21)C[n+]1cccc2ccccc21 (stereo not given),0,0,0,63,0,0
COC(=O)C1=C(c2ccccc2)C[C@@H]2CC[C@H]1N2C(=O)NCc1ccc(C(F)(F)F)cc1,0,0,0,0,0,0
COC(=O)C1=C(c2ccc(OCc3ccccc3)cc2)C[C@@H]2CC[C@H]1N2C,0,0,0,34,-,0
CC1=NCCc2c1[nH]c1cc(O)ccc21,0,0,0,0,0,0
C[N+](C)(C)CC#CCOC(=O)Nc1cccc(Cl)c1,0,0,0,88,0,91
C[N+]12CCC(CC1)C(C#N)(N1CCOCC1)C2 (stereo not given),0,0,0,0,0,0
COc1cccc(C(=O)C2CCCN(Cc3ccc4nsnc4c3)C2)c1 (stereo not given),0,0,0,33.8,0,0
O=C1NC(=S)NC(=O)C1=Cc1ccc2c(c1)CCN2CCCCl,38,0,0,0,0,0
CCc1ccc2nc(N3CCC(C(=O)N4CCC5(CC4)OCCO5)CC3)sc2c1,0,0,0,40.6,0,0
COc1c(C)cc(C(=O)C2CCCN(Cc3cccc(C)n3)C2)cc1C (stereo not given),0,0,0,32.9,0,0
O=C(c1ccc(Cl)cc1)C1CCCN(C2CCSCC2)C1 (stereo not given),0,0,0,61,0,0
COC(=O)C(O)(c1ccc(NC(=S)NC(=O)c2ccc(Cl)cc2Cl)c(C)c1)C(F)(F)F (stereo not given),0,0,0,0,0,0

# Screening data (PubChem BioAssay)
